# Source: PubChem BioAssay AID1159580 (chemical genetic matrix, 2015)
# Hit rate of the full screen: of about 5,500 compounds, about 2,000 (36%) were called active. Not shown: some 18% with an inconclusive outcome. This is one part of the list. Unmarked numbers belong to inactive results. Cut-off read from the data, not from the text of the source: active = normalized growth mostly below about 0.91 (no sharp cut-off); inconclusive = no clear call, values can overlap the other calls; inactive = mostly above about 0.92.
# Experiment: chemical genetic growth profiling, strain panel (AID 1159580);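 note: tested at 20 µM; growth read once vehicle control cultures reached saturation at 30 °C; 1 = growth at the plate median or of vehicle wells; lower values mean less growth of the strain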
# Settings: growth OD
structure (smiles),measurement,setting,value
Cc1cc(C(C)(C)C)c(O)c(C(C)(C)C)c1,normalized growth,"S. cerevisiae deletion strains, locus YJR075W, strain HOC1, hits give low values",0.929
same,normalized growth,"S. cerevisiae deletion strains, locus YKL009W, strain mrt4, hits give low values",1
same,normalized growth,"S. cerevisiae deletion strains, locus YKL068W, hits give low values",0.978
same,normalized growth,"S. cerevisiae deletion strains, locus YKL085W, strain MDH1 (second series), hits give low values",1
same,normalized growth,"S. cerevisiae deletion strains, locus YKL085W, strain MDH1, hits give low values",1
same,normalized growth,"S. cerevisiae deletion strains, locus YKL160W, strain elf1, hits give low values",1
same,normalized growth,"S. cerevisiae deletion strains, locus YKL190W, strain CNB1, hits give low values",0.96
same,normalized growth,"S. cerevisiae deletion strains, locus YKR001C, strain vps1, hits give low values",0.927
same,normalized growth,"S. cerevisiae deletion strains, locus YKR026C, strain gcn3, hits give low values",0.978
same,normalized growth,"S. cerevisiae deletion strains, locus YKR091W, strain srl3, hits give low values",0.986
same,normalized growth,"S. cerevisiae deletion strains, locus YLL001W, strain dnm1, hits give low values",0.99
same,normalized growth,"S. cerevisiae deletion strains, locus YLL026W, hits give low values",0.954
same,normalized growth,"S. cerevisiae deletion strains, locus YLL041C, strain sdh2, hits give low values",0.978
same,normalized growth,"S. cerevisiae deletion strains, locus YLR027C, strain aat2, hits give low values",0.932
same,normalized growth,"S. cerevisiae deletion strains, locus YLR039C, strain RIC1, hits give low values",0.861
same,normalized growth,"S. cerevisiae deletion strains, locus YLR058C, strain SHM2, hits give low values",0.964
same,normalized growth,"S. cerevisiae deletion strains, locus YLR102C, strain apc9, hits give low values",0.989
same,normalized growth,"S. cerevisiae deletion strains, locus YLR113W, strain HOG1, hits give low values",0.85 (active)
same,normalized growth,"S. cerevisiae deletion strains, locus YLR221C, strain rsa3, hits give low values",0.853 (active)
same,normalized growth,"S. cerevisiae deletion strains, locus YLR258W, strain gsy2, hits give low values",0.997
same,normalized growth,"S. cerevisiae deletion strains, locus YLR262C, strain YPT6 (second series), hits give low values",0.956
same,normalized growth,"S. cerevisiae deletion strains, locus YLR262C, strain YPT6, hits give low values",0.85
same,normalized growth,"S. cerevisiae deletion strains, locus YLR268W, strain sec22, hits give low values",0.944
same,normalized growth,"S. cerevisiae deletion strains, locus YLR320W, strain mms22, hits give low values",0.904
same,normalized growth,"S. cerevisiae deletion strains, locus YLR330W, strain CHS5, hits give low values",0.99
same,normalized growth,"S. cerevisiae deletion strains, locus YLR342W, strain FKS1 (second series), hits give low values",1.09
same,normalized growth,"S. cerevisiae deletion strains, locus YLR342W, strain FKS1, hits give low values",0.975
same,normalized growth,"S. cerevisiae deletion strains, locus YLR357W, strain rsc2, hits give low values",0.966
same,normalized growth,"S. cerevisiae deletion strains, locus YLR370C, strain arc18, hits give low values",0.986
same,normalized growth,"S. cerevisiae deletion strains, locus YLR371W, strain rom2, hits give low values",1.01
same,normalized growth,"S. cerevisiae deletion strains, locus YLR384C, strain iki3, hits give low values",0.971
same,normalized growth,"S. cerevisiae deletion strains, locus YLR418C, strain cdc73, hits give low values",0.855
same,normalized growth,"S. cerevisiae deletion strains, locus YML016C, strain PPZ1, hits give low values",0.997
same,normalized growth,"S. cerevisiae deletion strains, locus YML032C, strain rad52, hits give low values",0.973
same,normalized growth,"S. cerevisiae deletion strains, locus YML120C, strain ndi1, hits give low values",0.938
same,normalized growth,"S. cerevisiae deletion strains, locus YML124C, strain tub3, hits give low values",0.995
same,normalized growth,"S. cerevisiae deletion strains, locus YMR058W, strain fet3, hits give low values",0.968
same,normalized growth,"S. cerevisiae deletion strains, locus YMR078C, strain ctf18, hits give low values",0.995
same,normalized growth,"S. cerevisiae deletion strains, locus YMR125W, strain sto1, hits give low values",0.989
same,normalized growth,"S. cerevisiae deletion strains, locus YMR129W, hits give low values",1
same,normalized growth,"S. cerevisiae deletion strains, locus YMR205C, strain PFK2, hits give low values",0.998
same,normalized growth,"S. cerevisiae deletion strains, locus YMR223W, strain ubp8, hits give low values",0.958
same,normalized growth,"S. cerevisiae deletion strains, locus YMR231W, strain pep5, hits give low values",0.989
same,normalized growth,"S. cerevisiae deletion strains, locus YMR263W, strain SAP30, hits give low values",0.898
same,normalized growth,"S. cerevisiae deletion strains, locus YMR307W, strain GAS1, hits give low values",0.901
same,normalized growth,"S. cerevisiae deletion strains, locus YNL067W, strain RPL9B, hits give low values",0.926
same,normalized growth,"S. cerevisiae deletion strains, locus YNL071W, strain lat1, hits give low values",0.997
same,normalized growth,"S. cerevisiae deletion strains, locus YNL128W, strain TEP1, hits give low values",0.874
same,normalized growth,"S. cerevisiae deletion strains, locus YNL153C, strain GIM3, hits give low values",0.917
same,normalized growth,"S. cerevisiae deletion strains, locus YNL183C, strain NPR1, hits give low values",0.938
same,normalized growth,"S. cerevisiae deletion strains, locus YNL209W, strain ssb2, hits give low values",0.993
same,normalized growth,"S. cerevisiae deletion strains, locus YNL233W, strain BNI4, hits give low values",0.844 (active)
same,normalized growth,"S. cerevisiae deletion strains, locus YNL248C, strain rpa49, hits give low values",0.904
same,normalized growth,"S. cerevisiae deletion strains, locus YNL250W, strain rad50, hits give low values",0.993
same,normalized growth,"S. cerevisiae deletion strains, locus YNL271C, strain bni1, hits give low values",1
same,normalized growth,"S. cerevisiae deletion strains, locus YNL298W, strain CLA4, hits give low values",0.962
same,normalized growth,"S. cerevisiae deletion strains, locus YNL307C, strain MCK1, hits give low values",0.98
same,normalized growth,"S. cerevisiae deletion strains, locus YNL322C, strain KRE1 (second series), hits give low values",1.01
same,normalized growth,"S. cerevisiae deletion strains, locus YNL322C, strain KRE1, hits give low values",0.975
same,normalized growth,"S. cerevisiae deletion strains, locus YNR049C, strain mso1, hits give low values",0.982
same,normalized growth,"S. cerevisiae deletion strains, locus YNR052C, strain pop2, hits give low values",1
same,normalized growth,"S. cerevisiae deletion strains, locus YOL006C, strain TOP1, hits give low values",0.888
same,normalized growth,"S. cerevisiae deletion strains, locus YOL012C, strain htz1",2.14 [resistant] (active)
same,normalized growth,"S. cerevisiae deletion strains, locus YOL147C, strain pex11, hits give low values",0.996
same,normalized growth,"S. cerevisiae deletion strains, locus YOR001W, strain rrp6, hits give low values",0.916
same,normalized growth,"S. cerevisiae deletion strains, locus YOR061W, strain CKA2, hits give low values",0.966
same,normalized growth,"S. cerevisiae deletion strains, locus YOR069W, strain VPS5, hits give low values",0.997
same,normalized growth,"S. cerevisiae deletion strains, locus YOR070C, strain gyp1, hits give low values",0.957
same,normalized growth,"S. cerevisiae deletion strains, locus YOR080W, strain dia2, hits give low values",0.99
same,normalized growth,"S. cerevisiae deletion strains, locus YOR083W, strain WHI5, hits give low values",0.986
same,normalized growth,"S. cerevisiae deletion strains, locus YOR106W, strain vam3, hits give low values",0.966
same,normalized growth,"S. cerevisiae deletion strains, locus YOR136W, strain idh2, hits give low values",0.974
same,normalized growth,"S. cerevisiae deletion strains, locus YOR144C, strain elg1, hits give low values",0.987
same,normalized growth,"S. cerevisiae deletion strains, locus YOR184W, strain ser1, hits give low values",1.01
same,normalized growth,"S. cerevisiae deletion strains, locus YOR231W, strain MKK1, hits give low values",0.916
same,normalized growth,"S. cerevisiae deletion strains, locus YOR265W, strain rbl2, hits give low values",0.992
same,normalized growth,"S. cerevisiae deletion strains, locus YOR270C, strain vph1, hits give low values",0.84
same,normalized growth,"S. cerevisiae deletion strains, locus YOR290C, strain snf2, hits give low values",0.954
same,normalized growth,"S. cerevisiae deletion strains, locus YOR316C, strain cot1, hits give low values",0.992
same,normalized growth,"S. cerevisiae deletion strains, locus YPL051W, strain arl3, hits give low values",0.954
same,normalized growth,"S. cerevisiae deletion strains, locus YPL055C, strain LGE1, hits give low values",0.798
same,normalized growth,"S. cerevisiae deletion strains, locus YPL078C, strain atp4, hits give low values",0.99
same,normalized growth,"S. cerevisiae deletion strains, locus YPL106C, strain sse1, hits give low values",0.917
same,normalized growth,"S. cerevisiae deletion strains, locus YPL240C, strain hsp82, hits give low values",0.985
same,normalized growth,"S. cerevisiae deletion strains, locus YPL241C, strain CIN2, hits give low values",0.98
same,normalized growth,"S. cerevisiae deletion strains, locus YPL256C, strain CLN2, hits give low values",0.922
same,normalized growth,"S. cerevisiae deletion strains, locus YPR119W, strain clb2, hits give low values",0.995
same,normalized growth,"S. cerevisiae deletion strains, locus YPR141C, strain kar3, hits give low values",0.97
same,normalized growth,"S. cerevisiae deletion strains, locus YPR163C, strain tif3, hits give low values",0.981
same,normalized growth,"S. cerevisiae deletion strains, locus YPR167C, strain met16, hits give low values",0.985
same,normalized growth,"S. cerevisiae deletion strains, strain wtn01, hits give low values",0.938
same,normalized growth,"S. cerevisiae strains, strain wild type, hits give low values",0.933
